To fix the notation:
T1: USP38, Q8NB14
T1 chain: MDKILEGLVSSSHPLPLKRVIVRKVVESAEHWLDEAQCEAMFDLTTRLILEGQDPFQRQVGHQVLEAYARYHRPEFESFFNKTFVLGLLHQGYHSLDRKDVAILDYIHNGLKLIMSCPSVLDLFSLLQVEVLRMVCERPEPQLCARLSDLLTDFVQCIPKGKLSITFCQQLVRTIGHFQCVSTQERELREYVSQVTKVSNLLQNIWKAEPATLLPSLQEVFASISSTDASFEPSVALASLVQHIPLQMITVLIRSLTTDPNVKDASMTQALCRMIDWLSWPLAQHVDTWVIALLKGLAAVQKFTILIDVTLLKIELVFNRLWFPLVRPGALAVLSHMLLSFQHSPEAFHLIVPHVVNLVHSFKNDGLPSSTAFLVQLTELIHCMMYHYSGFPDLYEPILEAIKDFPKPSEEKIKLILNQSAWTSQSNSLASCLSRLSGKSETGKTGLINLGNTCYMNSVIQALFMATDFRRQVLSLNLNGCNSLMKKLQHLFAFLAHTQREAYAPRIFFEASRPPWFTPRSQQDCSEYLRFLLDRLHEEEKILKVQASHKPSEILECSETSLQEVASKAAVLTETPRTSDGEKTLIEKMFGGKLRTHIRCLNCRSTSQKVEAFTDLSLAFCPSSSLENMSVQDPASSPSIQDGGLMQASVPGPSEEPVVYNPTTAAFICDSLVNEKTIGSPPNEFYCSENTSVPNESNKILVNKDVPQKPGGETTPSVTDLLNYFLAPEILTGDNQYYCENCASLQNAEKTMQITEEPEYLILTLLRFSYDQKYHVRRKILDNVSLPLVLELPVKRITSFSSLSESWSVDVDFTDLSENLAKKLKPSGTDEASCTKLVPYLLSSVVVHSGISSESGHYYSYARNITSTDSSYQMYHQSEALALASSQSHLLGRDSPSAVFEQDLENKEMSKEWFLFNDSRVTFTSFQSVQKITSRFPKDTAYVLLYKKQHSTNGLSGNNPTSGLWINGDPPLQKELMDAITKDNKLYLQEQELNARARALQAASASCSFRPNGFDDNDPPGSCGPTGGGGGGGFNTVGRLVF

B1: usp_38_diff_out_18_28_392 (protein)
chain: MEEERERLERELEELRRRLDELIDEATAVATAKLEEHPDDEEVWALIDELFDALGAAAQALREARELLREGGDPEEVRRKLEEARRALEEAERLLAELKA
B2: usp_38_diff_out_18_28_383 (protein)
chain: AEAERAELEKRLEELEKELNELIDEATEAATEKLEAEPDSEEVWELVDELFDELGKAAAKLREARELLRAGAPAEEVQKALEEAEEHLKRAKELLEELKE
B3: usp_38_diff_out_18_28_364 (protein)
chain: SAAERAALEAELKALTAELDALIDEATEVATEKLTEHPDDEEVWELVDKLFDALGAAAAALNKARELLREGGPLEEVKKQLAKAKEALAEAKKLLEELKK
B4: usp_38_diff_out_18_28_389 (protein)
chain: AAAARAALEAELAALRAELDALIDEATELATRKLEEHPDDEEVWELVDRLFDALGRAAAHLEEARRLLREGGDLAAVQAELDAARAALAEAKRLLEELKA
B5: usp_38_diff_out_18_28_382 (protein)
chain: AAAEREKLEAELKKLEAELNKLIDEATELATKKLTEHPDDEEVWKLVDELFDALGKAAAALNRARELLRAGGPAEEVKKALEEAEKYMKEAKKLMEELKK
B6: usp_38_diff_out_18_28_374 (protein)
chain: SEEEREELERRLRELEERLDELIDEYVELAERVYLEHPDDAEKLALLDAAADALGAAAYHLREARRLLREGGDPEEVERELEKAEEALEEAERLLEELKA
B7: usp_38_diff_out_18_28_393 (protein)
chain: SEERRKELEERLKALEAELDALITEATAVATERLEAHPDDEAVWELVDALFDALGAAAAALREARELLRAGGDLEEVEALLDQAEAALAEAKALLAELKA
B8: usp_38_diff_out_18_28_386 (protein)
chain: EEERRRELERELRELERRLDELIDEAVAAATEALEAHPDDEEVWALVDELFDTLGRAAAALREARELLRAGGPLEEVERALREAREALERAERLLAELKA
B9: usp_38_diff_out_18_28_394 (protein)
chain: SAAERAALEAELAALEAELDALIDEATKAATEALTANPDSEEVWALVDALFDALGAAAAALRRARELLRAGGPLAEVQAALDEARKHLAEAKKLLKELKA
B10: usp_38_diff_out_18_28_365 (protein)
chain: SEEERRELERRLEELTRRLDELIDEATEAATEALTAHPDDEEVWELVDRLFDALGAAAAALNRARELLREGGPLEEVEEELEEAERHLREAERLLEELRE
B11: usp_38_diff_out_18_28_388 (protein)
chain: SEEEREELRERLEELEKRLDALIDEATAVATAALTAHPDSAEVQALVAELFDALGAAAAALRRARELLRRGGPLEEVREALEEAERHLEEAERLLAELRA
B12: usp_38_diff_out_18_28_366 (protein)
chain: SMEEREKLEKELEELKKELDALIDEATALATEALTAHPDDEEVWALVDELFDSLGKAAAHLNRARELLREGGPLEEVEKELKEAKEHLEKAKELLAKLKA
B13: usp_38_diff_out_18_28_384 (protein)
chain: DAAERAALEKELEELRKRLDELIDRAVEAATAALEAHPDDEAVWALVDALFDTLGAAAAALNEARALLKAGGDPAEVKAALEEARKALAEAERLLAELEA
B14: usp_38_diff_out_18_28_387 (protein)
chain: MEKEREELKKELEELRKRLDELIDRATEEATRALTAHPDDEEVWELIDRLFDTLGEAAAALNRARELLRAGGPLEEVKKELEKARKALEEAERLLEELEA
B15: usp_38_diff_out_18_28_368 (protein)
chain: SEEERRELERRLEELTKRLDELIDEATAESTRALTAHPDDEAVWALVDALFDALGAAAAALNRARELLREGGPLEEVQKELDRAEAALKEAEALLAELKA
B16: usp_38_diff_out_18_28_376 (protein)
chain: SAAERARLEAELAALRAELDALIDEATATATEALEAHPDSEEVWALIDALFDALGAAAAALEEARRLLRAGGPLAEVQALLDRAREHLRRARELLAELKA
B17: usp_38_diff_out_18_28_395 (protein)
chain: MEEERAKLEEELKKLEKELNELIDRATAAATAALTAHPDDADVWALVDALFDSLGAAAYHLREARELLREGGPLEEVKKELEKAKEHLKEAKALLAELEA
B18: usp_38_diff_out_18_28_385 (protein)
chain: MEEERKKLEEELEKLKKELDKLIDEAVELATAALEAHPDDEAVWALVDALFDALGAAAAALNRARELLKAGGDPEEVKKELDKARAALKEAKALLAELKA
B19: usp_38_diff_out_18_28_378 (protein)
chain: AAAERAALEAELAALRAELDALIDEATEAATRALEAHPDDEEVWALVDELFDTLGAAAAALNEARRLLKEGGDLAEVKAALAAARDALARARELLAELKA
B20: usp_38_diff_out_18_28_369 (protein)
chain: SAAERAALEAELAALTARLDALIDEATAEATRRLTEHPDDEEVWELVDELFDALGAAAAALREARELLREGGPLAEVQAALDRARAALARAEALLAELKA
B21: usp_38_diff_out_18_28_370 (protein)
chain: SEEERERLEERLAALKAELDALIDRATAAATAALEAHPDDAEVWALIDALFDALGAAAAALNEARRLLREGGDLEEVERLLEQAEAHLAQARALLAQLEA
B22: usp_38_diff_out_18_28_391 (protein)
chain: SSAERERLERELERLERELDELIDEATAVATEKLEEHPDDEEVWRLIDELFDALGRAARALSEARRLLREGGPPEEVERALEEARRHLERARELLEELKE
B23: usp_38_diff_out_18_28_381 (protein)
chain: AEARRAELERRLEELLRELNELIDEATKLATEKLTEHPDDEEVWELVDRLFDELGRAAAHLREARELLRAGAPAEEVEKELREAEEHLKRAKELLKELEA
B24: usp_38_diff_out_18_28_379 (protein)
chain: EEARREELERRLEELRRRLDELIDEATEAATEALTAHPDDEEVWELVDELFDTLGRAAAALERARRLLREGGPLEEVERALEEAERHLEEAEELLEELEE
B25: usp_38_diff_out_18_28_372 (protein)
chain: SAAERAALEARLAALEAELNALIDEFVELAERVYEERADDEEALALLDRAWDALGAAAAALNRARELLREGGPAAEVQAQLDAAEAALAEAKALLAELKA
B26: usp_38_diff_out_18_28_377 (protein)
chain: MEEERERLERELEELRERLDELIDEATEASLKKLEEEPDSEEVWELIDRLFDALGAAAAALREARELLKAGGPLEEVQRLLEEARRHLEEAERLLEELKE
B27: usp_38_diff_out_18_28_375 (protein)
chain: SAATRAALEAELAALEARLDALIDEYVALANRVYEEHPDDAEALALLDAAADALGAAAAALAEARRLLRAGGDPAEVRARLAEARAALAEAEALLAQLKA
B28: usp_38_diff_out_18_28_380 (protein)
chain: AEEERRRLEEELEALKAELDALITEATALATAKLEAHPDDAEVWALVDALFDALGAAAAALERARELLRAGAPPEEVRAALAEARAHIAEARALMAQLAA
B29: usp_38_diff_out_18_28_373 (protein)
chain: SEEEREELKKRLEELEKRLDELIDRYVELANRVYEEHPDDEEKLRLLDEAADALGEAAYHLREARRLLREGGPPEEVKKELEKAEEALKKAEELLKELEE
B30: usp_38_diff_out_18_28_367 (protein)
chain: SAAARAAAEARLAALTAELDELIDEATAEATAALTAHPDDAAVWALVDALFDALGAAAAALNRARELLREGGPLEEVEAALAQAEAELARARELLAQLRA
B31: usp_38_diff_out_18_28_390 (protein)
chain: EEEERERLERRLRELERELDALIDEATAAITEALTAHPDDEEVWALVDALLDSLGRAAAALNEARRLLAEGGPLEEVERALEEAERHLREAKALLAELKA
B32: usp_38_diff_out_18_28_371 (protein)
chain: SAAERAALEARLAALEAELDALIDELVELAKEVYEEHADDEEKLALLDAAWDALGRAAGLLRRARELLREGGDPAEVAALLDAAEAALAEAKALLAELKK

Data on 32 molecules can be found in the supplement of paper PMC12632987.

The target of this assay is T1, USP38, Q8NB14. In words: median log2 fold change of GCK-ALFA target abundance (FLAG IP / Myc IP barcode read proportion) (log2 ratio); each designed protein is fused to an ALFA-tag nanobody in HEK293 cells to bring the named protein to FLAG-tagged glucokinase (GCK); Myc marks an untargeted standard; higher = target protein stabilised (more abundant). To be noted: target protein: 3xFLAG-MCP-GCK-ALFA reporter; HEK293 landing pad (RPLP). The essentials: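 Sequencing of reverse-transcribed, amplified circular RNA barcodes from anti-FLAG and anti-Myc immunoprecipitates provided the readout for an ALFA-nanobody-fused binder library recombined into HEK293 landing-pad cells. Those cells were induced with 2 μg mL^−1 doxycycline, transfected with a plasmid expressing a FLAG-tagged target and a Myc-tagged standard, and lysed after 48 h. Target abundance is the per-binder median log2 ratio of FLAG to Myc barcode read proportions. Only barcodes at a proportion of ≥10^−7 in both replicates and binders with ≥3 barcodes per replicate were kept, with a 10^−6 pseudocount added before the two replicates were pooled.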
For B1, the “median log2 fold change” value was -0.26.
With B2 the figure was -0.0589; with B3, 0.391; with B4, -0.314.
B5: the “median log2 fold change” value stood at 0.595.
For B6 the value was -0.302; for B7, -0.136.
With B8 the figure was -0.0533.
For B9 the value was -0.118; for B10, 0.239; for B11, 0.11.
In the case of B12, the “median log2 fold change” value was -0.062.
Turning to B13, the “median log2 fold change” value stood at 0.0029.
With B14 the figure was -0.291; with B15, 0.199.
With B16 the figure was -0.0614.
With B17 the figure was -0.179; with B18, -0.282; with B19, -0.0434.
Consider B20, for which the “median log2 fold change” value came out at 0.292.
For B21 the value was 0.0316; for B22, -0.315.
For B23 the value was -0.371; for B24, -0.355; for B25, -0.142.
Consider B26, for which the “median log2 fold change” value is -0.388.
With B27 the figure was -0.238; with B28, -0.0972.
For B29 the value was 0.0573; for B30, 0.0424; for B31, 0.124.
With B32 the figure was -0.371.
